# A selection: hits, their analogues and other compounds. The true share with any hit is near 4%.
# ERAP1 inh: inhibitors of human ERAP1 aminopeptidase; Q9NZ08; recombinant ERAP1, Leu-AMC fluorescence, 60 min; hit rate 0.15% among 340,000; inhibition, % at 10.7 µM;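 active = mean replicate inhibition of at least 30%, or all replicates individually reaching that 30% level; inactive = mean below 30% and not every replicate reaching it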;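 note: 0% = neutral control wells and 100% = L-leucinethiol positive control wells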
# AF4-AF9 inh: inhibitors of human MLL-AF4/AF9 interaction. inhibition, % at 10 µM. AlphaScreen, biotin-AF4 peptide binding to FLAG-AF9. hit rate 0.47% among 350,000. P42568;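 active = every replicate reaching a set inhibition limit, whatever the replicate mean, cut at about 25% in these data; inconclusive = mean inhibition reaches that limit but some replicates miss it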;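 note: 0% = plate neutral control median and 100% = total signal loss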
# Target sequence (P42568 whole entry, looked up): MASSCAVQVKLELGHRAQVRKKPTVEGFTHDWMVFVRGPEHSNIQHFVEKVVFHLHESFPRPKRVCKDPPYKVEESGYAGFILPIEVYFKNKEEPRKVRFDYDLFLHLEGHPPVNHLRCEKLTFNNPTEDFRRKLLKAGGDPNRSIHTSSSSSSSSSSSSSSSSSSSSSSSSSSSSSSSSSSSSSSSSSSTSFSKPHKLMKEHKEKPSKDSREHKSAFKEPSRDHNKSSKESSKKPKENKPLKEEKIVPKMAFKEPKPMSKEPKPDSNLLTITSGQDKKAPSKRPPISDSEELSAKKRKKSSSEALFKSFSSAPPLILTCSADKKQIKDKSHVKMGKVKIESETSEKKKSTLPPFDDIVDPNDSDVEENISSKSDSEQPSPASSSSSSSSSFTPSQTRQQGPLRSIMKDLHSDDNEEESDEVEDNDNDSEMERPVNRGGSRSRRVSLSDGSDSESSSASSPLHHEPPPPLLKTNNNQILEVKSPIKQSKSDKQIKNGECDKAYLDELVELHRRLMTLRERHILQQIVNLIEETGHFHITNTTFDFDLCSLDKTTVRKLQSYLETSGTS
# DENV2 CPE rescue: protects cells from dengue virus 2 cytopathic effect. AID 651640. CPE inhibition, % at 9.99 µM. hit rate 1.7% among 350,000. DENV2-infected cells, cytopathic effect rescue, plate reader; in the data active = CPE inhibition above about 20%, passing the limit was not always enough; inconclusive = no clear call, values can overlap the other calls; tested in BHK-21 cells;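 note: 0% = median of neutral control wells and 100% = median of positive control wells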
# RAD52 inh: RAD52 (human) annealing inhibition; P43351; recombinant RAD52 DNA annealing, FRET fluorescence; AID 651710; inhibition, % at 18.7 µM; hit rate 0.46% among 360,000;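 active = every replicate showing at least 50% inhibition; inconclusive = mean inhibition at least 50% but not in every replicate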
# FGF22 binding: FGF22 (human) thermal shift binding; Q9HCT0; recombinant FGF22 thermal shift, SYPRO orange fluorescence; percent of sucrose octasulfate shift, DMSO zero; activity (Tm shift, normalised), % at 9.99 µM; hit rate 1.5% among 340,000; AID 651658;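 active = mean Tm shift, scaled 0 neutral to 100 positive control, at about 1.3% or above, every replicate too, limit read from the data; inconclusive = no clear call, values can overlap the other calls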
# An asterisk follows results filed as active; ? = inconclusive; . = not tested or not shown.
SMILES,ERAP1 inh,AF4-AF9 inh,DENV2 CPE rescue,RAD52 inh,FGF22 binding
CC(C)C(=O)Nc1nnc(S(=O)(=O)N2CCCc3ccccc32)s1,-1,4,-2,-12,0
O=C1NC2(CCCCC2)C(=O)N1Cc1cccc(C(F)(F)F)c1,0,-10,2,-3,43*
Cn1c(C2=C(O)CN(c3ccccc3)C2=N)nc2ccccc21,-3,-1,-3,-13,44*
O=C(C[C@@H]1CC[C@H](NC(=O)Cc2ccccn2)[C@H](CO)O1)NCCc1ccccc1,0,-3,-3,1,0
C[C@@H]1CCCCO[C@@H](CN(C)S(=O)(=O)c2cn(C)cn2)[C@H](C)CN([C@@H](C)CO)C(=O)c2cc(N(C)C)ccc2O1,1,0,53*,-152,-1
CCC(C)N(C(=O)COC(=O)CSc1ccc(C)c(C)c1)C1CCS(=O)(=O)C1 (centres undefined),-1,4,1,8,0
Cc1oc(-c2ccccc2Cl)nc1CN1CCCCC1c1cccnc1 (centres undefined),4,3,-4,-55,43*
O=C(Cc1ccncc1)Nc1ccc2c(c1)[C@@H]1C[C@H](CC(=O)N3CCCCC3)O[C@@H](CO)[C@@H]1O2,1,3,3,-8,.
CCN1[C@@H]2c3ccc(-c4ccccc4OC)c(=O)n3C[C@H]1[C@H](CO)[C@H]2C(=O)N[C@@H](C)c1ccccc1,-2,1,-1,-2,0
CCOC(=O)C1=C(C)Nc2[nH]c(=O)[nH]c(=O)c2C1c1cccs1 (centres undefined),1,-5,-4,-8,0
C[C@H]1CN([C@@H](C)CO)C(=O)c2cc(Br)cnc2O[C@H]1CN(C)Cc1ccncc1,-3,-4,5,1,1
CCS(=O)(=O)Nc1cccc(C2=NN(S(C)(=O)=O)C(c3ccccc3)C2)c1 (centres undefined),1,-1,12,-119,43*
COc1ccc2c3c([nH]c2c1)[C@H](CO)N(C(=O)c1ccc(F)cc1)CC31CN(C(=O)Nc2ccc(F)cc2)C1,.,1,?,.,.
CN(C(=O)CS(=O)(=O)c1cn(CC(=O)N2CCCCC2)c2ccccc12)c1ccccc1,1,-1,64*,-25,0
CN1C(=O)[C@@](O)(c2cn(C)c3ccccc23)c2cc(F)ccc21,.,2,5,0,0
C[C@@H]1CCCCO[C@@H](CN(C)C(=O)C2CCCCC2)[C@H](C)CN([C@H](C)CO)C(=O)c2cc(NC(=O)c3ccncc3)ccc2O1,1,-6,136*,-2,-1
CCC(=O)N(C)C[C@H]1Oc2ncc(-c3ccccc3C)cc2C(=O)N([C@@H](C)CO)C[C@H]1C,-2,-3,?,1,0
CCCN1[C@@H]2c3ccc(/C=C/c4ccccc4)c(=O)n3C[C@@H]2[C@@H](CO)[C@@H]1C(=O)N1CCOCC1,6,-12,7,-42,0
CCC(=O)N1[C@@H]2c3cccc(=O)n3C[C@@H]2[C@@H](CO)[C@@H]1C(=O)N[C@@H](C)c1ccccc1,-9,-21,16,5,.
C[C@@H]1CN([C@@H](C)CO)C(=O)c2cc(NC(=O)Cc3ccccc3)ccc2O[C@@H](C)CCCCO[C@@H]1CN(C)C(=O)CCCN(C)C,-3,-1,-15,0,0
Cc1[nH][nH]c(=O)c1C=NCc1cccnc1,0,-6,5,3,44*
CCC(=O)N1CCCCN2[C@H](C1)[C@H](c1ccc(-c3cccnc3)cc1)[C@@H]2CO,4,0,38*,9,1
COCC(=O)N1[C@@H](CO)[C@@H](c2ccccc2)C12CN(C(=O)c1cccc(F)c1)C2,-3,-6,29*,-8,0
C[C@@H]1CN([C@@H](C)CO)C(=O)c2cccc(NC(=O)Nc3ccc(F)cc3)c2O[C@@H]1CN(C)CC1CC1,-3,-2,13,26,0
C[C@H](CO)N1C[C@H](C)[C@H](CN(C)Cc2ccc(Oc3ccccc3)cc2)OCc2ccccc2-c2c(n(C)c3ccccc23)C1=O,-1,-3,3,12,0
SMILES,ERAP1 inh,AF4-AF9 inh,DENV2 CPE rescue,RAD52 inh,FGF22 binding
O=C(CNS(=O)(=O)c1ccccc1)N/N=C/c1ccc(O)cc1,1,0,8,-3,43*
O=C(c1ccccc1)N1CC(=O)N2[C@H](C1)[C@H](c1ccc(C#CCC3CCCC3)cc1)[C@@H]2CO,-1,5,-2,-5,.
C/C(=N\NC(=O)c1ccc(Cn2cc([N+](=O)[O-])cn2)o1)c1cccc(NC(=O)C(C)C)c1,0,4,28*,-6,0
Cc1noc(C)c1NC(=O)Nc1ccc2c(c1)C(=O)N([C@@H](C)CO)C[C@@H](C)[C@H](CN(C)C(=O)Nc1c(C)noc1C)OCCCC[C@H](C)O2,-4,-3,10,0,0
C[C@H]1CCCCO[C@@H](CN(C)Cc2ccc(C(=O)O)cc2)[C@@H](C)CN([C@@H](C)CO)C(=O)c2cc(NC(=O)c3ccncc3)ccc2O1,2,-3,-8,106*,0
COC(=O)C[C@H]1c2cc(C(F)(F)F)ccc2S(=O)(=O)N1Cc1ccc(OC)cc1,.,-5,20*,0,-1
O=C(NNC(=S)Nc1cccc(Cl)c1)c1ccccc1,-8,2,-11,-12,1
C[C@H](CO)N1C[C@H](C)[C@H](CN(C)Cc2cccc(F)c2)Oc2ncc(C3=CCCCC3)cc2C1=O,0,1,23*,7,0
COc1ccc(NC(=O)Nc2ccc3c(c2)C(=O)N([C@@H](C)CO)C[C@@H](C)[C@@H](CN(C)S(=O)(=O)c2ccc(Cl)cc2)O3)cc1,3,1,2,-12,0
O=C(NCC1CC1)[C@H]1[C@H](CO)[C@H]2Cn3c(ccc(-c4ccccc4)c3=O)[C@@H]1N2C(=O)C1CC1,1,-1,.,-5,0
CC(=O)N1[C@H](C(=O)N2CCc3ccccc3C2)[C@@H](CO)[C@@H]2Cn3c(ccc(-c4cccnc4)c3=O)[C@@H]21,-1,-1,-8,-6,0
CC(C)CN(Cc1c(O)ccc2ccccc12)CC(C)C,-2,2,1,-24,0
CCC(=O)Nc1ccc(NC(=O)c2ccco2)cc1,10,1,1,5,0
C[C@H](O)C#Cc1cnc2c(c1)C(=O)N([C@@H](C)CO)C[C@H](C)[C@H](CN(C)C(=O)CC1CC1)O2,2,-1,5,8,0
COc1ccc(OCCNS(=O)(=O)c2cccc([N+](=O)[O-])c2)cc1,1,1,2,-11,43*
COc1cccc(-c2ccc([C@H]3[C@@H](CO)N4C(=O)CN(C(=O)C5CCC5)C[C@@H]34)cc2)c1,0,-5,-9,6,.
CCOc1ccc(Oc2nc(NCC(C)C)nc(OC)n2)nn1,2,-7,36*,0,0
Nc1[nH]c(C(=O)c2ccccc2)c(-c2ccc(Cl)cc2)c1C(=O)c1c[nH]c2ccc(F)cc12,0,.,-13,-17,0
